Autofluor counter: compound fluorescence in toxin protease inhibitor counterscreen. compound autofluorescence counterscreen, microsphere flow cytometry; hits give high values. fluorescence intensity (test concentration not listed). 360,000 tested, 3.1% active. AID 624483; in the data active = fluorescence intensity above about 16000; inconclusive = no clear call, values can overlap the other calls
BoNT-A LC inh2: blocks Botulinum neurotoxin A light chain protease; inhibition, % at 10 µM; multiplex microsphere protease substrate cleavage, flow cytometry; 360,000 tested, 0.17% active; also: plate controls were buffer without enzyme for full effect and enzyme alone for no effect
BoNT-F LC inh: inhibitors of Botulinum neurotoxin F light chain protease. AID 588497. inhibition, % at 10 µM. 360,000 tested, 0.22% active. Multiplex microsphere protease cleavage assay, flow cytometry; in the data active = inhibition above about 35%, passing the limit was not always enough; inconclusive = no clear call, values can overlap the other calls; also: plate controls were buffer without enzyme for full effect and enzyme alone for no effect
Anthrax LF prot: anthrax lethal factor protease inhibition; P15917; multiplex microsphere protease cleavage assay, LF; inhibition, % at 10 µM; 360,000 tested, 0.12% active; also: plate controls were buffer without enzyme for full effect and enzyme alone for no effect
MazEF act: increases E. coli MazEF RNase cleavage of RNA. P0AE70. FAM/BHQ RNA-DNA oligo cleavage fluorescence, 5 h. activation, % at 20 µM. 350,000 tested, 0.32% active. AID 504720; in the data active = activation above about 50%
Target sequence (P0AE70 whole entry, looked up): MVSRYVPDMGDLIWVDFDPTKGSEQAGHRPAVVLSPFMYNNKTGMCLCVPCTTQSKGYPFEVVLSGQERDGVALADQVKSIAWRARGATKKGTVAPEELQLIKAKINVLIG
Numbers without * were called inactive. The list is not random: actives were taken first. Their share in the collection is about 3.6%. Rule as the data show it, unless noted: active = inhibition above about 30%; inconclusive = no clear call, values can overlap the other calls; inactive = below that.

How did N=c1c2c(-c3ccccc3)c(-c3ccccc3)n(Cc3ccccc3)c2ncn1CCO do in these assays?
Autofluor counter: 22944*; BoNT-A LC inh2: inconclusive; BoNT-F LC inh: -1; Anthrax LF prot: -1; MazEF act: 31

How did COc1ccc2[nH]c(=O)c(C(c3nnnn3C3CCCC3)N(C)C3CCCCC3)cc2c1 (configuration not stated) do in these assays?
Autofluor counter: 24246*; BoNT-A LC inh2: inconclusive; BoNT-F LC inh: -4; Anthrax LF prot: -3; MazEF act: -15

Results for CCn1cc(C(=O)O)c(=O)c2cc(OC)ccc21 ?
Autofluor counter: 19754*; BoNT-A LC inh2: -14; BoNT-F LC inh: -51; Anthrax LF prot: -13; MazEF act: 14

How did Cc1ccc(C2CC(=O)c3cnc(N4CCc5ccccc5C4)nc3C2)cc1 (configuration not stated) do in these assays?
Autofluor counter: 19424*; BoNT-A LC inh2: inconclusive; BoNT-F LC inh: 2; Anthrax LF prot: -3; MazEF act: -8

Results for O=C(NN=C1CCN(Cc2ccccc2)CC1)c1ccccc1O ?
Autofluor counter: 5493; BoNT-A LC inh2: -1; BoNT-F LC inh: -10; Anthrax LF prot: -2; MazEF act: 12

How did COc1ccc(CC(=O)N/N=C(\C)c2cccs2)cc1OC do in these assays?
Autofluor counter: 6028; BoNT-A LC inh2: 0; BoNT-F LC inh: -12; Anthrax LF prot: -1; MazEF act: 3

Results for O=C(Cn1cnc2c(oc3nc4c(cc32)CCCC4)c1=O)Nc1cccc(Cl)c1 ?
Autofluor counter: 5899; BoNT-A LC inh2: 0; BoNT-F LC inh: 0; Anthrax LF prot: 6; MazEF act: -14

How did Cc1cc2n(n1)C(c1ccc(N(C)C)cc1)Nc1ccccc1-2 (configuration not stated) do in these assays?
Autofluor counter: 20611*; BoNT-A LC inh2: -3; BoNT-F LC inh: -5; Anthrax LF prot: -2; MazEF act: 3

What do the screens show for `CCOc1ccc(OCC)c(NC(=O)CSc2nc3cccnc3n2C)c1`?
Autofluor counter: 2749; BoNT-A LC inh2: -1; BoNT-F LC inh: -9; Anthrax LF prot: -3; MazEF act: 0

Results for CC1=C(C#N)C(NC(=O)C2CC2)(C(F)(F)F)C(=O)N1 (configuration not stated) ?
Autofluor counter: 2441; BoNT-A LC inh2: 0; BoNT-F LC inh: 4; Anthrax LF prot: 0; MazEF act: 6

How did CCN(CC)C(=O)[C@H]1CC(CC(=O)NC(C)(C)C)C(=O)N2CCc3c([nH]c4ccc(OC)cc34)[C@]12C (some centres not stated) do in these assays?
Autofluor counter: 2985; BoNT-A LC inh2: 0; BoNT-F LC inh: -11; Anthrax LF prot: -2; MazEF act: 8

Results for CCc1ccc(CNc2ccc3c(c2)ncn3C)cc1 ?
Autofluor counter: 21662*; BoNT-A LC inh2: 4; BoNT-F LC inh: 1; Anthrax LF prot: -3; MazEF act: -5

How did COc1ccc(/C=C2/CCCC(C(=O)C(F)(F)F)=C2O)cc1OC do in these assays?
Autofluor counter: 3807; BoNT-A LC inh2: -2; BoNT-F LC inh: inconclusive; Anthrax LF prot: -2; MazEF act: 211*

What do the screens show for `Cc1ccc(NC2=NC(c3ccc(O)cc3)n3c(nc(C)cc3=O)N2)cc1` (configuration not stated)?
Autofluor counter: 22829*; BoNT-A LC inh2: inconclusive; BoNT-F LC inh: -4; Anthrax LF prot: 1; MazEF act: -2

Results for O=C1c2ccccc2C(c2nnnn2-c2ccc3c(c2)OCCO3)N1Cc1cccs1 (configuration not stated) ?
Autofluor counter: 6035; BoNT-A LC inh2: 0; BoNT-F LC inh: -4; Anthrax LF prot: 5

How did O=C(NCc1ccco1)c1ccc(CS(=O)(=O)c2cccc(C(F)(F)F)c2)o1 do in these assays?
Autofluor counter: 22579*; BoNT-A LC inh2: -2; BoNT-F LC inh: -6; Anthrax LF prot: -10; MazEF act: -1

Results for Cc1ccc(N2CC(C(=O)Oc3cccc(N4C(=O)CCC4=O)c3)CC2=O)cc1 (configuration not stated) ?
Autofluor counter: 21129*; BoNT-A LC inh2: -2; BoNT-F LC inh: -4; Anthrax LF prot: -3; MazEF act: 6

What do the screens show for `O=C(CCCSc1nc2ccccc2s1)NC1=NCCS1`?
Autofluor counter: 23045*; BoNT-A LC inh2: 1; BoNT-F LC inh: -5; Anthrax LF prot: 0; MazEF act: 5

How did CN(/N=C/c1c[nH]c2ccccc12)c1cnn(-c2ccc(F)c(Cl)c2)c(=O)c1Cl do in these assays?
Autofluor counter: 20923*; BoNT-A LC inh2: -1; BoNT-F LC inh: 0; Anthrax LF prot: -4; MazEF act: 19

What do the screens show for `CC(=O)Oc1ccccc1Cn1c(C)c(C(=O)NCc2cccc([N+](=O)[O-])c2)sc1=O`?
Autofluor counter: 4246; BoNT-A LC inh2: -1; BoNT-F LC inh: -12; Anthrax LF prot: -7

Results for COc1ccc(OC)c(S(=O)(=O)NCCCN2CCCC2=O)c1 ?
Autofluor counter: 6098; BoNT-A LC inh2: 2; BoNT-F LC inh: -1; Anthrax LF prot: -3; MazEF act: -1

Source: PubChem
